# Experimental data reported in PubChem BioAssay AID2546 (National Center for Advancing Translational Sciences (NCATS), 2010).
# Among all 310,000 compounds or so, about 11,000 (3.5%) were called active. Another 8% or so got no clear call; they are omitted. The full list was thinned out, with actives kept by preference. A number with no mark means an inactive call. The call rests on the fitted dose curve; in most records, active means well fitted inhibition curve with a large enough effect; inconclusive means small, poorly fitted or top-dose-only effect, or effect the other way; inactive means flat fitted curve, though single readings scatter.
# Assay: VP16 counterscreen qHTS for inhibitors of ROR gamma transcriptional activity;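 further: Gal4-VP16 expression switched on by copper sulfate through the metallothionein promoter; nearly all actives have a fitted effect of over 50% in size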
# Conditions: Drosophila S2 Gal4-VP16 UAS-luciferase, luminescence, 20 h; series mostly up to 53.6 µM; activity, negative = inhibition: at the top concentration
# On the % scale 0 is the no-effect control and ±100 the full control effect; potency means the concentration at half of the fitted maximal effect.
Structure (SMILES),"activity, negative = inhibition",Potency
COc1ccc(C(=O)NC2CCN(C(=S)NCCc3ccccc3)CC2)cc1,6%,
C=CCOC(=O)C1=C(C)NC(C)=C(C(=O)OCC=C)C1c1cccs1,0.696%,
CCOc1ccccc1NC(=S)N1CCN(c2cccc(C)c2C)CC1,,4.47 µM (active)
O=C(COc1ccc(Br)cc1F)NC1CCN(Cc2ccccc2)CC1,2.7%,
COc1ccccc1N(CC(=O)N/N=C(\C)c1ccccc1O)S(=O)(=O)c1ccc(C)cc1,,0.708 µM (active)
CC(C)C(=O)Nc1c2c(nn1-c1ccccc1)CSC2,-3.16%,
COc1ccccc1C(=O)NC(CCSC)C(=O)NNC(=O)c1csc(N2CCOCC2)n1 (configuration not stated),1.56%,
Clc1nc(NC2CCCC2)nc(N2CCOCC2)n1,2.03%,
O=C(/C=C/c1ccc2c(c1)OCCO2)c1ccc(O)cc1,,4.47 µM (active)
Cc1nc2ccccc2nc1N/N=C/c1ccc(O)cc1O,,15.8 µM (active)
COc1ccc(C(=O)NC2CC2)cc1OC1CCN(Cc2ccc(SC)cc2)CC1,-3.04%,
O=C(C1CCCN(S(=O)(=O)c2ccc([N+](=O)[O-])cc2)C1)N1CCCCC1 (configuration not stated),-5.57%,
COc1ccc(NS(=O)(=O)c2ccc(NC(=S)NC(=O)CC(C)C)cc2)cc1,-3.97%,
CC(=O)Oc1ccc(-c2cccc(C(=O)N3CCCCC3)c2)cc1,7.3%,
Cn1c(SCC(=O)N2CCCC2)nnc1-c1ccc2c(c1)OCO2,-12%,
Cc1ccc(SCCSc2ncccn2)cc1,-12%,
COc1ccc(OC)c(NC(=O)c2ccc3c(c2)C(=O)N(c2ccc(OC(C)=O)cc2)C3=O)c1,-1.71%,
Nc1ncc(CN2CCCC(C(=O)Nc3ccc(-c4ccco4)cc3)C2)cn1 (configuration not stated),2.6%,
C=C1C(=CC=C2CCC[C@@]3(C)[C@@H]2CC[C@H]3[C@H](C)CCCC(C)C)C[C@@H](O)C[C@@H]1O,-9.25%,
CCOC(=O)c1ccc(N2C(=O)CC(N(C)Cc3ccccc3)C2=O)cc1 (configuration not stated),-0.343%,
Cc1n[nH]c(=O)nc1N/N=C/c1cccs1,,11.2 µM (active)
Cc1cc(-c2n[nH]c(=S)n2/N=C/C(Br)=C/c2ccccc2)n[nH]1,,11.2 µM (active)

Structure (SMILES),"activity, negative = inhibition",Potency
C=CCSc1nnc(N2C(=O)C(O)=C(C(=O)c3ccco3)C2c2ccc(F)cc2)s1 (configuration not stated),0.533%,
COc1cccc(C(=O)NCCSc2ccc(Br)cc2)c1,-6.02%,
CC(C)Sc1nnc([C@H](Cc2ccccc2)NC(=O)OC(C)(C)C)o1,5.57%,
Fc1cc(F)c2nc(N3CCOCC3)sc2c1,-0.814%,
Cc1ccc(NS(=O)(=O)c2ccc3c(c2)oc(=O)n3C)c(C)c1,8.38%,
O=C(O)[C@@H]1CCCN1c1ncnc2sc3c(c12)CCC3,-4.98%,
CC(C)(C)Cc1nnc(NC(=O)c2cc(-c3ccccc3)nc3ccccc23)s1,,12.6 µM (active)
COc1ccc2cc(S(=O)(=O)Nc3ccccn3)ccc2c1,-11%,
Cc1ccc(C)c(NC(=O)c2cc(-c3cc(C)cc(C)c3O)n[nH]2)c1,3.11%,
COc1cc(CN2CCC(n3nccc3NC(=O)CCCc3ccccc3)CC2)ccc1O,7.71%,
Cc1cccc(C(=O)Nc2ccccc2N2CCN(c3ccc(F)cc3)CC2)c1,-2.23%,
COc1cccc(N(C(=O)c2snc(C(N)=O)c2N)C(C(=O)NCC2CCCO2)c2c[nH]c3ccccc23)c1 (configuration not stated),-4.67%,
CCCCCCCCn1c2c(c(=N)c3c1CCC3)CCCC2,,2.51 µM (active)
O=C(NCCc1c[nH]c2ccccc12)C1CCN(Cc2ccc(Br)cc2)CC1,-0.728%,
COc1ccc(C2CC(=O)Nc3cc(C)c(C)cc32)c(OC)c1OC (configuration not stated),0.0143%,
CN(C)S(=O)(=O)c1cccc(NC(=S)NCc2ccc3c(c2)OCO3)c1,0.712%,
C#CC(CCN1CCCCC1)(OC)c1ccccc1 (configuration not stated),-3.36%,
Cc1cccc(NC(=O)C2CCCN(C(=O)Nc3ccc(F)cc3)C2)c1C (configuration not stated),2.71%,
Cc1cc(C(=O)NCCCc2ccccc2)no1,4.71%,
COc1ccc(/C=N/NC(=O)c2cccc(C(F)(F)F)c2)cc1,6.66% [at 10 µM],
COc1ccc(CCN2CC(C(=O)NCCN3CCNC3=O)CCC2=O)cc1 (configuration not stated),-15.9%,
CCC(=O)c1ccc(OC(=O)/C=C/c2cc(OC)c(OC)c(OC)c2)cc1,-0.143%,

Structure (SMILES),"activity, negative = inhibition",Potency
CC1=C/C(=N\OS(=O)(=O)c2ccccc2)C=CC1=O,,1.12 µM (active)
FC(F)(F)C1CCCN(c2nsc3ccccc23)C1 (configuration not stated),,28.2 µM (active)
COc1cccc(CNC(=O)C2CCCN(c3ncnc4c3nc3n4CCCCC3)C2)c1 (configuration not stated),-0.486%,
CC(=O)c1ccc(N2CCN(C(=O)CCNC(=O)Cn3ccc4ccccc4c3=O)CC2)cc1,2.36%,
O=C(CO/N=C/c1ccccc1OC(F)F)NC1CCCC1,-0.0109%,
CC(C)CNS(=O)(=O)c1ccc(CCC(=O)NCc2ccc(Cl)cc2)cc1,-5.64%,
CCC(=O)c1cn(CCOc2ccccc2OC)c2ccccc12,-8.86%,
Cc1cc(S(=O)(=O)c2cc3ccc(O)c(C)c3oc2=O)ccc1F,-6.11%,
Cc1ccc(S(=O)Cc2ccc(C(=O)N3CCN(C4CCCCC4)CC3)o2)cc1 (configuration not stated),-1.07%,
CCOc1ccc(CN2CCN(Cc3ccc4cc(F)ccc4n3)CC2CCO)cc1 (configuration not stated),-6.33%,
CCCCc1nc2cc(C(=O)N3CCCCC3CCO)ccc2o1 (configuration not stated),-3.46%,
CC(=O)Nc1cccc(/C(C)=N/NC(=O)c2c(-c3ccccc3Cl)noc2C)c1,,20 µM (active)
COc1ccc2nc(Nc3nc4ccc(NC(C)=O)cc4s3)sc2c1,,7.08 µM (active)
CCOC(=O)c1cccc(NC(=O)C2CCN(c3ncnc4c3nc3n4CCCCC3)CC2)c1,0%,
C=CCn1c(CCc2ccc(OC(C)C)cc2)n[nH]c1=S,-0.265%,
Cc1cc(=O)n2[nH]c(-c3cccc(Cl)c3)cc2n1,14.2%,
O=C(CCCN1C(=O)/C(=C/c2ccccc2)SC1=S)Nc1ccc(O)cc1,,2 µM (active)
CC/C(C)=N/Nc1nc2sc3c(c2c(=O)[nH]1)CC(C)(C)OC3,-5.75%,
O=C(NCCCN1CCOCC1)c1cc(-c2ccccc2F)no1,-7.28%,
CCCCN1C(=O)/C(=C2/Sc3ccc(Cl)cc3N2CC)SC1=S,-3.93%,
COc1ccc(C(=O)N(C)CC(O)c2ccccc2)cc1OC1CCN(C(C)=O)CC1 (configuration not stated),-0.542%,
O=C(c1ccc(Cl)cc1)n1cnc2ccccc21,-13%,

Structure (SMILES),"activity, negative = inhibition",Potency
COc1cccc(-c2nnc(NC(=O)c3ccc(S(=O)(=O)N(CC(C)C)CC(C)C)cc3)o2)c1,,0.355 µM (active)
O=C(Nc1ccccc1Cl)Nn1cnnc1,-1.62%,
O=C(Cc1ccccc1)NC(=S)Nc1ccc(N2CCCCC2)cc1,,3.55 µM (active)
COc1ccc(-c2oc3ncnc(NCCCO)c3c2-c2ccc(OC)cc2)cc1,-13.1%,
Cc1cccc(OCC(=O)NCCCNC(=O)c2ccccn2)c1,4.73%,
COC(=O)CNC(=O)c1cc(-c2ccncc2)nc2ccccc12,-0.0526%,
C=C1/C(=C\C=C2\CCCC3(C)C2CCC3C(C)/C=C/C(O)C2CC2)CC(O)CC1O (configuration not stated),,12.6 µM (active)
Cc1ccc(C2=Nc3c(ccc4ccccc34)C(c3ccncc3)=NN2)cc1,3.1%,
CC1Sc2ccc(S(=O)(=O)CCC(=O)NCc3ccccc3Cl)cc2NC1=O (configuration not stated),-3.72%,
O=c1[nH]c(=S)[nH]c2[nH]c(=S)[nH]c12,3.04%,
O=c1[nH]c(N2CCN(Cc3ccc4c(c3)OCO4)CC2)nc2c1CCCC2,-11.9%,
O=C(/C=C/c1ccc([N+](=O)[O-])o1)NNC(=O)c1ccc(F)cc1,,4.47 µM (active)
Cc1ccccc1C(=O)Nc1ccc(N2CCCCCC2)cc1,-4.72%,
O=C(CCl)NNc1cccc(Cl)n1,4.76%,
COc1ccc(C)cc1NC(=O)C(OC(=O)c1cccc(S(=O)(=O)N(C)c2ccccc2)c1)c1ccccc1 (configuration not stated),3.82%,
Cn1cc(S(=O)(=O)Nc2ccc(Cl)cc2Cl)c(=O)n(C)c1=O,-9.29%,
CCc1ccc(N2CC(C(=O)N3CCCCCC3)CC2=O)cc1 (configuration not stated),13.1%,
CC1CCN(c2ccc(C(=O)Nc3nnc(C4CC4)s3)cc2[N+](=O)[O-])CC1,,17.8 µM (active)
Cc1cccc(C(=O)c2cccc(C)c2)c1,-10.7%,
Cc1ccc(OCc2n[nH]c(=S)n2-c2ccc(C)cc2)cc1,-10.9%,
O=C(/C(=C/c1cccc(Cl)c1)c1nc2ccccc2[nH]1)c1ccccc1,,12.6 µM (active)
Oc1ccc(-n2nnnc2SCc2c(F)cccc2Cl)cc1,-5.26%,

Structure (SMILES),"activity, negative = inhibition",Potency
O=C(NNC(=S)NCc1ccccc1)c1ccc(OC(F)F)cc1,-14.5%,
COC(=O)Cc1ccc(OCC(=O)Nc2ccc(OC(F)(F)F)cc2)cc1,-4.79%,
COc1ccccc1CCNC(=O)c1c(C)nn(CC(C)C)c1Cl,22.8%,
COc1cc2c(cc1OC)/C(=C/C(=O)c1ccc(NC(C)=O)cc1)NCC2,-3.3%,
N#Cc1ccccc1S(=O)(=O)N1CCN(C(=O)c2cc(-c3ccccc3)nn2-c2ccccc2)CC1,-1.32%,
CC(C)(C)NS(=O)(=O)c1ccc(NC(=O)C2CCCO2)cc1 (configuration not stated),-3.37%,
Cc1cccc(N(C)C(=O)CN2C(=O)COc3ccc(S(=O)(=O)N4CCCCCC4)cc32)c1,-1.84%,
Cn1nccc1/C=N\NC(=O)c1ccc(Cl)cc1,-8.81%,
CN1/C(=C\C(=O)c2cccnc2Cl)C(C)(C)c2ccccc21,-8.82%,
CC(=O)c1ccc(Oc2cc(C)nc(-n3nc(C)cc3C)n2)cc1,,6.31 µM (active)
COc1ccc(C(=O)NC2CCCc3c2cnn3-c2cccc(C)c2C)c(OC)n1 (configuration not stated),,12.6 µM (active)
CCC(C)[C@H](NC(=O)N1CCn2c1nc1ccccc12)C(=O)NCc1ccc(OC)cc1 (some centres not stated),-29.5%,
COc1ccc(-c2nc(N)ncc2-c2ccc(Cl)cc2)c(O)c1,3.63%,
Fc1ccc(CSc2nnc(-c3cc4c(s3)-c3ccccc3CC4)o2)cc1,-1.37%,
Cc1nn(Cc2ccc(C(=O)N3N=C(C(F)F)CC3(O)C(F)F)cc2)c(C)c1[N+](=O)[O-] (configuration not stated),,10 µM (active)
COc1ccc(C2CC(c3ccc(C)cc3)Nc3ncnn32)cc1 (configuration not stated),5.33%,
COc1cc(/C=N/O)cc(Br)c1OCc1cccc(Cl)c1,,11.2 µM (active)
O=C(c1ccccc1F)N(Cc1ccccc1)Cc1ccccc1,5.22%,
O=C(N/N=C/c1ccc(OCc2ccccc2)cc1)c1ccc(O)cc1,,11.2 µM (active)
